Test results as given in PubChem BioAssay (NCI).
The panel holds about 83,000 compounds, 20% with a hit somewhere; the sample as a whole holds those more often.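 Single-dose data. Exposure time 48 hours. Values below 10 considered active.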 Activity calls are given as the source filed them.

Test system: TK-10 renal
Test: NCI-60 one-dose screen, 48 h (100 = growth as untreated, 0 = no growth, -100 = all killed)
Conditions: 10 µM unless noted

| Structure (SMILES) | growth |
| --- | --- |
| Cc1ccc2sc3c(NCCCNCCO)nc4ccccc4c3c(=O)c2c1 | 66.9% (inactive) |
| NCCOc1ncccc1/C=C1\c2ccccc2-c2ccc(F)cc21 | 22.4% (inactive) |
| CNCCNc1nc2ccccc2c2c(=O)c3cc(OC)ccc3sc12 | -15.1% (active) |
| CC(C)c1ccc(S(=O)(=O)NC(=O)NC2CCCC2)cc1 | 101% (inactive) |
| COc1cc(/C=C2\CN(C)C/C(=C\c3cc(CN4CCCC4)c(O)c(OC)c3)C2=O)cc(CN2CCCC2)c1O | 101% (inactive) |
| Nc1ccccc1-c1ccc(-c2ccc(Cl)cc2)c2c1[nH]c1ccccc12 | 84% (inactive) |
| O=C(Cn1cc(COc2ncnc3c2cnn3-c2ccccc2)nn1)Nc1ccccn1 | 115% (inactive) |
| NCCOc1ccccc1/C=C1\c2ccccc2-c2ccc([N+](=O)[O-])cc21 | -1.56% (active) |
| COc1cc(/C(C#N)=C/c2nc3c(N4CCOCC4)nc(Cl)nc3n2C)cc(OC)c1OC | 50.5% (inactive) |
| Cc1ccc2cccc(Oc3ccc(Nc4ncnc5onc(-c6ccccc6)c45)cc3)c2n1 | 86.6% (inactive) |
| COC(=O)/C(CCC=C(C)C)=C1\[C@@H](OC(C)=O)C[C@@]2(C)[C@H]1C[C@@H](O)[C@H]1[C@@]3(C)CC[C@H](NCc4ccccc4)[C@@H](C)[C@@H]3CC[C@@]12C | 111% (inactive) |
| COc1cc(/C=C/C(=O)c2ccc(Cl)cc2)cc(CN2CCCCC2)c1O | 115% (inactive) |
| O=C(/C=C/c1ccc(Cl)cc1)c1ccc(Nc2nc(NCCO)nc(Nc3ccc(Cl)cc3)n2)cc1 | 94.2% (inactive) |
| CN1CCN(Cc2ccc(NC(=O)c3[nH]ncc3Nc3cc(OC4CCCC4)ncn3)cc2)CC1 | 88.3% (inactive) |
| Cn1c(/C=C(\C#N)c2ccccc2)nc2c(N3CCOCC3)nc(Cl)nc21 | -63.6% (active) |
| CCN1C(=O)N(CC)C2Nn3c(s/c(=C\c4ccccc4F)c3=O)=NC21 (centres undefined) | 87.2% (inactive) |
| Cc1ccccc1CNC(=O)C1CN(c2ccc(Cl)cc2)N(c2ccc(Cl)cc2)C1=O (centres undefined) | 91.3% (inactive) |
| CCCCC1CCc2cccc3c(SCC(=O)N(C)c4ccc(Cl)cc4)cc[n+]1c23 (centres undefined) | 109% (inactive) |
| Clc1ccc(Oc2ccc(Nc3ncnc4onc(-c5ccccc5)c34)cc2)c(Cl)c1 | 105% (inactive) |
| O=C(O)c1cn(C2CC2)c2cc(N3CCN(C(=O)C[n+]4ccccc4)CC3)c(F)cc2c1=O | 99.3% (inactive) |

| Structure (SMILES) | growth |
| --- | --- |
| O=C(CSc1nc2ccccc2c(=O)n1-c1ccccc1)Nc1ccc(C(=O)/C=C/c2ccc(Cl)cc2)cc1 | 110% (inactive) |
| Cc1nc(Nc2cn[nH]c2C(=O)Nc2ccc(CN3CCN(C)CC3)cc2)c2ccsc2n1 | 114% (inactive) |
| CN1C(=O)N(C)C2Nn3c(s/c(=C4\C(=O)N(CCc5ccccc5)c5ccccc54)c3=O)=NC21 (centres undefined) | 70.5% (inactive) |
| O=C(/C=C/c1ccc(C(F)(F)F)cc1)c1ccc(Nc2nc(NCCO)nc(N3CCOCC3)n2)cc1 | 81.8% (inactive) |
| COc1cc(/C=C/C(=O)c2ccc(Nc3nc(NCCO)nc(N4CCOCC4)n3)cc2)cc(OC)c1OC | 35.3% (inactive) |
| COc1cc(/C=C2\CN(S(=O)(=O)c3ccccc3)C/C(=C\c3cc(CN4CCCC4)c(O)c(OC)c3)C2=O)cc(CN2CCCC2)c1O | 26.8% (inactive) |
| O=c1c2cc(F)ccc2sc2c(Nc3ccncc3)nc3ccccc3c12 | 78.6% (inactive) |
| O=c1c2cc(F)ccc2sc2c(NCCN3CCCC3)nc3ccccc3c12 | 64.8% (inactive) |
| CNC(=O)c1cc(Oc2ccc(CC(=O)Nc3cc(C(C)(C)C)cn3C)cc2)ccn1 | 108% (inactive) |
| COc1cc2nc(NC3CCCC3)nc(NC3CCN(C(C)C)CC3)c2cc1OC | 71.7% (inactive) |
| O=C(NCc1ccco1)C1CN(c2ccc(Cl)cc2)N(c2ccc(Cl)cc2)C1=O (centres undefined) | 84.2% (inactive) |
| COc1cccc2cc(N(C)c3nc(C)nc4ccsc34)ccc12 | 41.8% (inactive) |
| CN1C(=O)N(C)C2(c3ccccc3)OC(=S)NC12c1ccccc1 (centres undefined) | 102% (inactive) |
| Nc1nc(-c2cnccn2)nn1-c1nc2ccccc2s1 | 117% (inactive) |
| COc1ccc(N)c(-c2cc3c(c4c2[nH]c2ccc(OC)cc24)CCCC3)c1 | 114% (inactive) |
| COc1cccc(/C(C#N)=C/c2nc3c(N4CCOCC4)nc(Cl)nc3n2C)c1 | -65.6% (active) |
| O=c1c(-c2nc3ccccc3[nH]2)cc2ccccc2n1Cc1cn(Cc2ccc(N3CCOCC3)cc2)nn1 | 92.7% (inactive) |
| Cn1c2c(c(=O)[nH]c1=O)NC1=C(C(=O)c3ccccc31)C1(C=C(O)c3ccccc31)N2 (centres undefined) | 134% (inactive) |
| COC(=O)/C(CCC=C(C)C)=C1\[C@@H](OC(C)=O)C[C@@]2(C)[C@H]1C[C@@H](O)[C@H]1[C@@]3(C)CC[C@H](NCCCNCCCCNCCCN)[C@@H](C)[C@@H]3CC[C@@]12C | 69.4% (inactive) |
